Measured values from PubChem BioAssay (NCATS).
Inconclusive results are not listed. A number with no mark means an inactive call. The source made the active and inactive calls. Calls come from the whole dose curve; as a rule, active = well fitted cell-killing curve with a large enough effect; inconclusive = small, poorly fitted or top-dose-only effect, or effect the other way; inactive = no such curve, though single readings can be large or run the other way.
Potency is the fitted concentration of half-maximal effect.

Assay: Viability qHTS for spleen associated tyrosine kinase inhibitor (SYKi) drug resistant MV4-11 cells (AID 1963824); note: nearly all actives have a fitted effect of over 35% in size
Details: SYKi-resistant MV4-11 viability, CellTiter-Glo, 72 h; series mostly up to 45 µM; viability, % of control: at the top concentration
Summary of the method: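 CellTiter-Glo luminescence, read 10 min after reagent addition, reports viability after a 72 hr compound exposure. Cells are an MV4-11 line made resistant to SYK inhibition, seeded at 500 per well onto compound-containing plates.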
With `CC(C)C1NC(=O)CNC(=O)C2CCCN2C(=O)C(Cc2c[nH]c3ccccc23)NC(=O)CNC(=O)C(C(O)c2ccc(O)cc2)NC(=O)CNC1=O` (stereo not given) the “viability, % of control” value was 98.9% [at 17.3 µM].
In the case of `CC1CCC2(NC1)OC1C(O)C3C4CCC5CC(O[C@@H]6O[C@H](CO)[C@@H](O)[C@H](O)[C@H]6O[C@@H]6O[C@@H](C)[C@H](O)[C@@H](O)[C@H]6O)CCC5(C)C4CCC3(C)C1C2C` (stereo not given in full), the “viability, % of control” value is reported as 90.8% [at 17.3 µM].
Molecule `CC(=O)O[C@H]1[C@H](O[C@H]2[C@@H]3C=CO[C@@H](O[C@@H]4O[C@H](CO)[C@@H](O)[C@H](O)[C@H]4O)[C@@H]3[C@@]3(CO)O[C@@H]23)O[C@@H](C)[C@H](OC(=O)/C=C/c2ccccc2)[C@H]1OC(=O)/C=C/c1ccccc1` has a viability, % of control of 83.3% [at 9.25 µM].
For `O=C(/C=C/c1ccc(O)cc1)OCC1OC(O)C(OC2OC(CO)C(O)C(O)C2O)C(O)C1O` (stereo not given), the “viability, % of control” value was 86.9% [at 17.3 µM].
With `COc1ccc(/C=C/C(=O)O[C@@H]2[C@@H](O)[C@@H](O)[C@H](O[C@@H]3C=C(CO)[C@H]4[C@H](O[C@@H]5O[C@H](CO)[C@@H](O)[C@H](O)[C@H]5O)OC=C[C@H]43)O[C@H]2C)cc1O` the “viability, % of control” value was 98.3% [at 17.3 µM].
In the case of `CC(/C=C/C1(O)C(C)(C)CC(O)CC1(C)O)OC1OC(CO)C(O)C(O)C1O` (stereo not given), the “viability, % of control” value is reported as 103% [at 17.3 µM].
In the case of `CCN(CC)CCOc1ccc2c(c1)C(=O)c1cc(OCCN(CC)CC)ccc1-2`, the Potency is reported as 9440 nM (active).
In the case of `CC1(C)CC[C@]2(C(=O)O[C@@H]3O[C@H](CO)[C@@H](O)[C@H](O)[C@H]3O)CC[C@]3(C)C(=CCC4[C@@]5(C)C[C@@H](O)[C@H](O)[C@](C)(C(=O)O)C5CC[C@]43C)C2C1O` (stereo not given in full), the “viability, % of control” value is reported as 99.5% [at 17.3 µM].
For `COc1cc2c(NC3CCN(C(C)C)CC3)nc(N3CCC(F)(F)CC3)nc2cc1OCCCN1CCCC1`, the Potency was 2910 nM (active).
`C/C=C(\C)C(=O)O[C@@H]1CC2[C@@H](CC=C3C[C@@H](O[C@H]4C[C@H](OC)[C@H](O[C@H]5C[C@H](OC)[C@H](O[C@@H]6O[C@H](C)[C@@H](O[C@H]7C[C@H](OC)[C@H](O[C@@H]8O[C@H](CO)[C@@H](O)[C@H](O)[C@H]8O)[C@@H](C)O7)[C@H](OC)[C@H]6O)[C@@H](C)O5)[C@@H](C)O4)CC[C@@]32C)[C@@]2(O)CC[C@H](C(C)=O)[C@@]12C` (stereo not given in full) gave a viability, % of control of 61.7% [at 9.25 µM].
For `CC1(C)CC[C@]23CO[C@@]4(CCC5[C@@]6(C)CC[C@H](O[C@@H]7OC[C@H](O[C@@H]8O[C@H](CO)[C@@H](O)[C@H](O)[C@H]8O[C@@H]8OC[C@@H](O)[C@H](O)[C@H]8O)[C@H](O)[C@H]7O)[C@@](C)(CO)C6CC[C@@]5(C)[C@]4(C)CC2=O)[C@@H]3C1` (stereo not given in full), the Potency was 4910 nM (active).
With `COc1cc(/C=C/C(=O)O[C@H]2[C@H](OC(=O)/C=C/c3cc(OC)c(O)c(OC)c3)O[C@H](CO[C@@H]3O[C@H](CO)[C@@H](O)[C@H](O)[C@H]3O)[C@@H](O)[C@@H]2O)ccc1O` the “viability, % of control” value was 121% [at 17.3 µM].
In the case of `COc1c2c(c(C)c3c1C(=O)OC3)O[C@@]1(C)CCC3(C(C)(C)O)OC(=O)CC[C@]3(C)[C@H]1C2` (stereo not given in full), the “viability, % of control” value is reported as 54.7% [at 17.3 µM].
In the case of `COc1cc(Br)c(Nc2nc(-c3c(C)nc4ncccn34)cs2)c(Br)c1`, the Potency is reported as 1160 nM (active).
In the case of `Oc1cccc(Nc2ccnc3[nH]c4ccccc4c23)c1`, the Potency is reported as 2310 nM (active).
In the case of `Clc1ccccc1CNCC1CCC(CNCc2ccccc2Cl)CC1` (stereo not given), the Potency is reported as 14600 nM (active).
In the case of `CC(=O)OC[C@]12[C@H](OC(C)=O)C(=O)[C@@H]3[C@@H](O)[C@@]14O[C@@]3(C)COC(=O)c1cccnc1[C@@H](C)[C@H](C)C(=O)O[C@@H]([C@H](O)[C@@H]2OC(C)=O)[C@]4(C)O`, the Potency is reported as 3430 nM (active).
For `CC(=O)O[C@@H]1[C@H](O[C@@H]2O[C@H](CO)[C@@H](O)[C@H](O)[C@H]2O)[C@@H](O[C@@H]2O[C@@H](C)[C@H](O)[C@@H](O[C@@H]3O[C@H](CO)[C@@H](O)[C@H](O)[C@H]3O)[C@H]2O)[C@H](OC(=O)[C@]23CCC(C)(C)C[C@H]2C2=CCC4[C@@]5(C)C[C@H](O)[C@H](O[C@@H]6O[C@H](C(=O)O)[C@@H](O)[C@H](O)[C@H]6O)[C@@](C)(C(=O)O)C5CC[C@@]4(C)[C@]2(C)CC3)O[C@@H]1C` (stereo not given in full), the viability, % of control was 91.2% [at 9.25 µM].
In the case of `CSc1cc2c(s1)c1cnn(Cc3ccccc3F)c(=O)c1n2C`, the “viability, % of control” value is reported as 83%.
For `COc1cc(O)cc(C)c1C(=O)O[C@@H]1[C@H](O)[C@@H](CO)O[C@H]1n1ccc(=O)[nH]c1=O`, the Potency was 2000 nM (active).
Molecule `C[C@@H]1CC[C@]2(C(=O)O[C@@H]3O[C@H](CO[C@@H]4O[C@H](CO)[C@@H](O)[C@H](O)[C@H]4O)[C@@H](O)[C@H](O)[C@H]3O)CC[C@]3(C)C(=CCC4[C@@]5(C)CC[C@H](O)[C@](C)(C(=O)O)C5CC[C@]43C)[C@@H]2[C@]1(C)O` (stereo not given in full) has a viability, % of control of 98.7% [at 9.25 µM].
For `CC1(O)CCC2C(C(=O)O)=COC(OC3OC(CO)C(O)C(O)C3OC(=O)/C=C/c3ccc(O)cc3)C21` (stereo not given), the “viability, % of control” value was 98.8% [at 17.3 µM].
In the case of `CC(=O)OC1(C)CC(O)C2(O)C=COC(OC3OC(CO)C(O)C(O)C3O)C12` (stereo not given), the “viability, % of control” value is reported as 92.3% [at 17.3 µM].
For `COc1cc(/C=C/C(=O)O[C@@H]2C[C@](O)(C(=O)O)C[C@@H](O)[C@H]2O)ccc1O`, the “viability, % of control” value was 110%.
In the case of `O=C(COc1ccc(C(=O)c2ccccc2)cc1)NC1CCN(Cc2ccccc2)CC1`, the Potency is reported as 7310 nM (active).
With `COc1cc2c(cc1O)CC[C@@H]1[C@@H]2CC[C@]2(C)[C@@H](O)CC[C@@H]12` the Potency was 934 nM (active).
In the case of `COC(=O)CCc1cc2ccoc2c(OC)c1O[C@@H]1O[C@H](CO)[C@@H](O)[C@H](O)[C@H]1O`, the “viability, % of control” value is reported as 78.7% [at 17.3 µM].
With `COc1cc2ncnc(Sc3nnc(C)s3)c2cc1OC` the Potency was 1160 nM (active).
In the case of `Cc1cc(N2CCCCC2)nc2ccccc12`, the “viability, % of control” value is reported as 85.3%.
`CC1OC(OC2C(C)OC(OC3C(O)C(CO)OC(O[C@H]4CC[C@@]5(C)C(CC[C@]6(C)C5CC=C5C7[C@@H](C)[C@H](C)CC[C@]7(C(=O)O)CC[C@]56C(=O)O)C4(C)C)C3O)C(O)C2O)C(O)C(O)C1O` (stereo not given in full) showed a viability, % of control of 78.3% [at 9.25 µM].
For `O=C(OC1C=C(CO)C2C(OC3OC(CO)C(O)C(O)C3O)OC=CC12O)c1ccc(O)cc1` (stereo not given), the “viability, % of control” value was 91.5% [at 17.3 µM].
In the case of `CCC(C)C(=O)OC1CC(O)C23C4OCC5(C(O)CC2C1(C)C(O)O4)C3C(=O)CC1(C)C(c2ccoc2)CC2OC215` (stereo not given), the Potency is reported as 563 nM (active).
With `CC(=O)c1c(O)cc2c(c1C)C(=O)CC(O)C2` (stereo not given) the “viability, % of control” value was 95.5%.
Work on `C=C(C)[C@@H](C)[C@H]1O[C@]23C[C@]4(CO2)C(CCC2[C@@]5(C)CC[C@H](O[C@@H]6OC[C@H](O)[C@H](O[C@@H]7O[C@H](CO)[C@@H](O)[C@H](O)[C@H]7O)[C@H]6O[C@@H]6O[C@@H](CO)[C@H](O)[C@H]6O)C(C)(C)C5CC[C@]24C)C3[C@@](C)(O)[C@@H]1OC(C)=O` (stereo not given in full) yielded a viability, % of control of 92.6% [at 9.25 µM].
With `NC1(C(=O)NC(CCO)c2ccc(Cl)cc2)CCN(c2ncnc3[nH]ccc23)CC1` (stereo not given) the Potency was 4110 nM (active).
With `CC1=CC(=O)CC(C)(C)C1/C=C/C(C)OC1OC(COC2OCC(O)C(O)C2O)C(O)C(O)C1O` (stereo not given) the “viability, % of control” value was 65.7% [at 17.3 µM].
With `CC(=O)OC1C=C(C(=O)O)C2(CO)CCC(C)C(C)(CCc3ccoc3)C2C1` (stereo not given) the “viability, % of control” value was 82.1% [at 17.3 µM].
For `C=C(C)C(=O)OC1CC2(C)OC(=CC2=O)C(=C)CC2OC(=O)C(COC)C12` (stereo not given), the Potency was 1610 nM (active).
`CC(=O)O[C@@H]1[C@H](O[C@@H]2OC[C@](O)(CO)[C@H]2O)[C@@H](O[C@@H]2O[C@@H](C)[C@H](O)[C@@H](O[C@@H]3O[C@H](CO)[C@@H](O)[C@H](O)[C@H]3O)[C@H]2O)[C@H](OC(=O)[C@]23CCC(C)(C)C[C@H]2C2=CCC4[C@@]5(C)C[C@H](O)[C@H](O[C@@H]6O[C@H](C(=O)O)[C@@H](O)[C@H](O)[C@H]6O)[C@@](C)(C(=O)O)C5CC[C@@]4(C)[C@]2(C)CC3)O[C@@H]1C` (stereo not given in full) showed a viability, % of control of 95.1% [at 9.25 µM].
In the case of `Cc1cc(C)cc(C(=O)NOCCCCCC(=O)NO)c1`, the Potency is reported as 580 nM (active).
